Results reported in PubChem BioAssay.
The source made the active and inactive calls.

Tests used:
[1] = tested on: Plasmodium falciparum Sir2 (PF13_0152, Sir2A); experiment: pfSir2 binders on small-molecule microarrays, primary screen, biochemical, small-molecule microarray, 635 nm fluorescence (AID 1098); conditions: small-molecule microarray binding, fluorescence 635 nm; higher = more signal;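 further: score merges spot fluorescence intensity with its signal-to-noise ratio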
[2] = small-molecule microarray binders of probe aDKK1, primary screen, biochemical, biotinylated probe, 635/667 nm fluorescence (AID 1099); conditions: higher = more signal;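 further: score merges 667nm spot fluorescence with signal to noise across triplicate slides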
[3] = small-molecule microarray binders of probe aCHRDL2, primary screen, biochemical, biotinylated probe, 635/667 nm fluorescence (AID 1100); conditions: higher = more signal
[4] = splicing luciferase reporter signal modulators, primary screen, spliceosome inhibition project, cell-based, HEK293, splice +/- reporter (AID 1101); conditions: luminescence, 24 h, higher = more signal, called active from +8 up or from −8 down;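 further: HEK293 cells carrying a splicing-competent luciferase reporter gene; test concentration not given here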
[5] = target: Fibroblast growth factor 10 (Homo sapiens) (UniProt O15520); experiment: FGF10 binders on small-molecule microarrays, primary screen, biochemical, small-molecule microarray, 635 nm fluorescence (AID 1102); conditions: FGF10 binding, fluorescence 635 nm, higher = more signal
Sequence of Fibroblast growth factor 10 (Homo sapiens) (O15520 whole entry, looked up): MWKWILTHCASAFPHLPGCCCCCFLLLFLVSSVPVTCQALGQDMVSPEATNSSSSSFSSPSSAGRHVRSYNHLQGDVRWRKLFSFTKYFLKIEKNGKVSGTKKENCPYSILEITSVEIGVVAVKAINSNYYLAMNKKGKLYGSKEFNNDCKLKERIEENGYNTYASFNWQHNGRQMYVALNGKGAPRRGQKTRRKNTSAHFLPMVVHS

[6] = tested on: glycogen synthase kinase-3 (GSK3A per assay name; protocol says GSK3B); experiment: GSK3 binders on small-molecule microarrays, primary screen, biochemical, small-molecule microarray, 635 nm fluorescence, GSK3A (AID 1103); conditions: small-molecule microarray binding, fluorescence 635 nm; higher = more signal; further: the record names both GSK3A and GSK3B
[7] = target: Epidermal growth factor receptor (Homo sapiens) (UniProt P00533); experiment: EGFR binders on small-molecule microarrays, primary screen, biochemical, small-molecule microarray, 635 nm fluorescence (AID 1104); conditions: EGFR binding, higher = more signal;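 further: score merges 667 nm emission intensity with spot signal to noise over triplicate slides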
Sequence of Epidermal growth factor receptor (Homo sapiens) (P00533 whole entry, looked up): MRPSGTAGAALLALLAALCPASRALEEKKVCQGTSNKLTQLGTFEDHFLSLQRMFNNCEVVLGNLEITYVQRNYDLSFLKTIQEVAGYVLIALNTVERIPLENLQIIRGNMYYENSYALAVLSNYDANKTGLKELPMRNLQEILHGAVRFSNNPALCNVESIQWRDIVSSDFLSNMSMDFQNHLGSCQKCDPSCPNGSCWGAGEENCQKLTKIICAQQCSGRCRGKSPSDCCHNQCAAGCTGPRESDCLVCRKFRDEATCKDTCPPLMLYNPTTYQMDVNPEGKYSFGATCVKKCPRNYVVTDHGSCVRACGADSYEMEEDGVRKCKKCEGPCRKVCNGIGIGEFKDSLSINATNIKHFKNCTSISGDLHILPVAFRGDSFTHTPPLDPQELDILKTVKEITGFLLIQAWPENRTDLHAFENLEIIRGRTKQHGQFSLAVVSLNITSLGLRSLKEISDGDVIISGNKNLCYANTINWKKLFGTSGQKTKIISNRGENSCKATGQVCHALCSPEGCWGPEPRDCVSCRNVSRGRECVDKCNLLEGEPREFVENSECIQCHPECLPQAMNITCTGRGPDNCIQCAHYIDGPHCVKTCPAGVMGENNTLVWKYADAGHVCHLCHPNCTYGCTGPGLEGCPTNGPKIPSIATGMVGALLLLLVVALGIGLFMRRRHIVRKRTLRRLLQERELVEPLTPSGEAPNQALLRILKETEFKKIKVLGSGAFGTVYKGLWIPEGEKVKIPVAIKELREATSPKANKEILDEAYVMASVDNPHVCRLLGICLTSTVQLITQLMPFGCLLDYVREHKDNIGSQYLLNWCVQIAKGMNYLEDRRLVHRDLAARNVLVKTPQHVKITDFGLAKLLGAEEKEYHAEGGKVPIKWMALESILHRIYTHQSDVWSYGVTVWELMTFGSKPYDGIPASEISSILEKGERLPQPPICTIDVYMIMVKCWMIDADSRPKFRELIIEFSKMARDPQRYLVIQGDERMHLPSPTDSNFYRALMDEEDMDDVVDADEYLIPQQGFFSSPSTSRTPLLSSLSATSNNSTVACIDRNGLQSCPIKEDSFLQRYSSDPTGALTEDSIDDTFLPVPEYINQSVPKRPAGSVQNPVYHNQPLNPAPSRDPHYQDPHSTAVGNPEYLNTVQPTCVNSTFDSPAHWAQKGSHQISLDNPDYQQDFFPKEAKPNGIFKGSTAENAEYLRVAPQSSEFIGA

[8] = target: Follistatin-related protein 3 (Homo sapiens) (UniProt O95633); experiment: FSTL3 binders on small-molecule microarrays, primary screen, biochemical, small-molecule microarray, 635 nm fluorescence (AID 1105); conditions: FSTL3 binding, higher = more signal;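 further: score merges emission near 667 nm and signal to noise per printed spot across three slides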
Sequence of Follistatin-related protein 3 (Homo sapiens) (O95633 whole entry, looked up): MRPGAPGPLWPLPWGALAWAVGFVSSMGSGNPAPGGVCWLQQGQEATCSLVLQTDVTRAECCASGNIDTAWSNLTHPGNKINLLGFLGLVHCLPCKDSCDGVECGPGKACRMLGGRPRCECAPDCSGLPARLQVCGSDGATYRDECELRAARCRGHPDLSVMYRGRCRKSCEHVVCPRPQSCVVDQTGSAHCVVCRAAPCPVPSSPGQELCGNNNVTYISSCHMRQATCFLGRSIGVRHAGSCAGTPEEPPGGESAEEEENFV

[9] = target: Dickkopf-related protein 1 (Homo sapiens) (UniProt O94907); experiment: DKK1 binders on small-molecule microarrays, primary screen, biochemical, small-molecule microarray, 635 nm fluorescence scan (AID 1106); conditions: DKK1 binding, higher = more signal;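 further: score merges emission near 667 nm with signal to noise over three replicate slides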
Sequence of Dickkopf-related protein 1 (Homo sapiens) (O94907 whole entry, looked up): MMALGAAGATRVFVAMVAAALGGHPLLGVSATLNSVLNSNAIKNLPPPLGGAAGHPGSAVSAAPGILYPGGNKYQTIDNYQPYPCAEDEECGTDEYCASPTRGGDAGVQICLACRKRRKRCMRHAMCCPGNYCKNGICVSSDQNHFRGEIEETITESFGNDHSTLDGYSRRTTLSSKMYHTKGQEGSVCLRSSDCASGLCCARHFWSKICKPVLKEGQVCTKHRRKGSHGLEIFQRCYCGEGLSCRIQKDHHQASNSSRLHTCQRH

[10] = tested on: Inhibin beta A chain (activin A); experiment: INHBA (activin A) binders on microarrays, primary screen, biochemical, small-molecule microarray, 635 nm fluorescence scan (AID 1107); conditions: small-molecule microarray binding, higher = more signal;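 further: mouse activin A protein probed at 4.33 µg/mL on printed slides; score merges bound-protein fluorescence near 667 nm with spot signal-to-noise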
[11] = tested on: Human papillomavirus type 1a protein E7 (residues 44-93); experiment: HPV1a E7 fragment binders on microarrays, primary screen, biochemical, small-molecule microarray, residues 44-93, 635 nm fluorescence (AID 1108); conditions: small-molecule microarray binding, fluorescence 635 nm; higher = more signal;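 further: E7 fragment applied at 1 µg/mL in TBST for 1 h at 4 C; score combines spot fluorescence with its signal to noise ratio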
[12] = modulators of HCV replicon luciferase signal, primary screen, HCV replication inhibitor project, Huh7 cells, luciferase reporter (AID 1109); conditions: 48 h, higher = more signal;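 further: huh7 hepatoma cells harbouring a luciferase neomycin HCV replicon reporter; luciferase luminescence as measure of HCV replicon replication; test concentration not given here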
[13] = target: Left-right determination factor 2 (Homo sapiens) (UniProt O00292); experiment: LEFTY2 binders on small-molecule microarrays, primary screen, biochemical, small-molecule microarray, 635 nm fluorescence scan (AID 1110); conditions: LEFTY2 binding, higher = more signal
Sequence of Left-right determination factor 2 (Homo sapiens) (O00292 whole entry, looked up): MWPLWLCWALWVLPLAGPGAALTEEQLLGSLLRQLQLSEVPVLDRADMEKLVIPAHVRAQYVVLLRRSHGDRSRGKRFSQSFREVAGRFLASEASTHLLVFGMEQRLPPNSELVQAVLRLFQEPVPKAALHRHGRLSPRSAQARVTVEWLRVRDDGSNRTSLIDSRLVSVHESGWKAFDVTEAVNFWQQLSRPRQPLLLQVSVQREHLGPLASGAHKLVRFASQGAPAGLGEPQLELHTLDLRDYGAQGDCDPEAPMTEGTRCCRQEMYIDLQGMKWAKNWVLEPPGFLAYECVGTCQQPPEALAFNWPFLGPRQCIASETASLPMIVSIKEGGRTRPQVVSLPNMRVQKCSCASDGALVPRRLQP

[14] = target: Calmodulin-1 (Homo sapiens) (UniProt P0DP23); experiment: CALM1 binders on microarrays, EGTA buffer, profiling panel, biochemical, small-molecule microarray, Cy5-labelled CALM1 (AID 1111); conditions: Cy5-CALM1 binding fluorescence, higher = more signal;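 further: labelled calmodulin applied in Tris saline Tween buffer holding calcium plus EGTA and DTT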
[15] = target: Calmodulin-1 (Homo sapiens) (UniProt P0DP23); experiment: calcium-bound CALM1 binders on microarrays, profiling panel, artefact control for SMM control-protein annotation, biochemical, small-molecule microarray, Cy5-labelled CALM1, plus calcium (AID 1112); conditions: Cy5-CALM1 binding fluorescence, higher = more signal;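 further: score merges spot fluorescence with signal to noise from triplicate slides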
[16] = small-molecule microarray binders of probe aWnt5a, primary screen, biochemical, biotinylated probe, 635/667 nm fluorescence (AID 1113); conditions: higher = more signal;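 further: score merges 667 nm fluorescence intensity with signal-to-noise per printed feature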
[17] = small-molecule microarray binders of probe aShh, primary screen, biochemical, biotinylated probe, 635/667 nm fluorescence (AID 1114); conditions: higher = more signal;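 further: probe is biotin-labelled aShh protein from a stem cell growth factor screen; measures binding of labelled protein to compounds printed on the slide; score merges feature fluorescence at 667 nm with signal-to-noise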
[18] = small-molecule microarray binders of probe aNog, primary screen, biochemical, biotinylated probe, 635/667 nm fluorescence (AID 1115); conditions: higher = more signal;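 further: probe is biotinylated aNog protein used at 0.15 µg/mL for 1 h at 4 C; z-score combines 667 nm fluorescence of each spot with its signal to noise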
[19] = target: Torsin-1A-interacting protein 1 (Homo sapiens) (UniProt Q5JTV8); experiment: LAP1 binders from COS7 cell lysate, primary screen, small-molecule microarray, 635/667 nm fluorescence (AID 1116); conditions: COS7-hLAP1 lysate binding, 635 nm fluorescence, higher = more signal
Sequence of Torsin-1A-interacting protein 1 (Homo sapiens) (Q5JTV8 whole entry, looked up): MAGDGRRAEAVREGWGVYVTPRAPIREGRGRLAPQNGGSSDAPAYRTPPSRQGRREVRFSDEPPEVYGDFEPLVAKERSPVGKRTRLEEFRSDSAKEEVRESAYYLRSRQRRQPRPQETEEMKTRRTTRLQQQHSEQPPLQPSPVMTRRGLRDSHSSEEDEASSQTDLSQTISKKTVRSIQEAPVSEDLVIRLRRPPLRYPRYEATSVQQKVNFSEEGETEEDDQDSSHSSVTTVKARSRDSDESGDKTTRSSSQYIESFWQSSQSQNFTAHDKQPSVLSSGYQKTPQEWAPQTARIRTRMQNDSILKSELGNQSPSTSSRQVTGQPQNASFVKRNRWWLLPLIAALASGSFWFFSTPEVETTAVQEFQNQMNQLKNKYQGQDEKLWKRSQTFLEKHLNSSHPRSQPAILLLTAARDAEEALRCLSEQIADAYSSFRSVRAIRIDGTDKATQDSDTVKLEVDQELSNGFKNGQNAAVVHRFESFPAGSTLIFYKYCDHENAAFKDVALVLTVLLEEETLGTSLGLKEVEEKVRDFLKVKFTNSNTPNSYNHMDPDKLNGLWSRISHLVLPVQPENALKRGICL

[20] = target: Alpha-bungarotoxin (Bungarus multicinctus) (UniProt P60615); experiment: alpha-bungarotoxin binders on microarray, profiling panel, artefact control for SMM control protein annotation, biochemical, small-molecule microarray, Alexa647 label, 635/667 nm fluorescence (AID 1117); conditions: alpha-BTX-A647 binding fluorescence, higher = more signal
Sequence of Alpha-bungarotoxin (Bungarus multicinctus) (P60615 whole entry, looked up): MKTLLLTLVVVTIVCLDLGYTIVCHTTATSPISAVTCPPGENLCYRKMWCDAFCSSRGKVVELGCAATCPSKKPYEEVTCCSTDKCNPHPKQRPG

Compound	composite z-score [1]	composite z-score [2]	composite z-score [3]	z-score [4]	composite z-score [5]	composite z-score [6]	composite z-score [7]	composite z-score [8]	composite z-score [9]	composite z-score [10]	composite z-score [11]	z-score [12]	composite z-score [13]	composite z-score [14]	composite z-score [15]	composite z-score [16]	composite z-score [17]	composite z-score [18]	composite z-score [19]	composite z-score [20]
CC(CCC(=O)OC[C@H]1O[C@H](C#Cc2ccccc2)C=C[C@@H]1Oc1ccc(C)cc1)=NOC(C)CN1CCCCc2nc(C)c(C)cc21 (stereo not given in full)	0.508	-0.241	0.159	-0.176 (inactive)	0.0616	-0.555	-0.598	-0.159	0.191	0.69	0.686	-1.17	-0.132	-0.19	0.571	-0.197	-0.0626	-0.257	-0.0043	1.53
O=C1C=C[C@@H](O)[C@@H]2[C@@H]3C(=O)N(C4CCCCC4)C(=O)[C@@H]3CC[C@@H]12	0.252	-0.0259	-0.369	2.14 (inactive)	1.07	0.708	0.378	0.797	0.844	0.234	0.502	-4.18	0.71	-0.0865	-0.713	-0.0459	-0.0793	-0.158	0.191	0.518
CC(CCN1CCc2nc(-c3ccccc3)c(-c3ccccc3)cc2C1)=NO[C@@H](C)c1cc(-c2c(C)cc(C)cc2C)no1	0.655	-0.0029	0.77	-1.56 (inactive)	-0.567	-0.725	-0.345	-0.601	-0.524	0.5	-0.324	-1.47	-0.372	0.445	-0.0323	-0.256	-0.428	-0.0211	-0.0029	1.33
CC(C)=CCCC(C)=CCON=C1[C@H]2CCn3c(=O)n(-c4ccccc4)c(=O)n3[C@H]2[C@H](O)[C@@H]2O[C@H]12	1.05	-0.229	-0.55	1.77 (inactive)	0.726	1.26	0.752	1.25	0.912	0.722	1.35	-3.17	0.802	-0.198	-0.807	-0.154	-0.102	-0.061	0.458	0.514
O=C1[C@H]2CCn3c(=O)n(-c4ccccc4)c(=O)n3[C@H]2[C@H](O)[C@@H]2O[C@H]12	0.784	-0.418	-0.438	0.583 (inactive)	0.837	0.381	0.299	0.148	0.427	0.269	-0.453	-0.687	0.33	-0.14	-0.391	-0.247	-0.124	-0.0428	0.085	0.658
CCOC(=O)[C@H](Cc1ccccc1)NC(=O)CCC1CC(OC(=O)NCc2cccc3ccccc23)CC2(CCCC(COC(=O)NCc3ccc4c(c3)OCO4)O2)O1 (stereo not given in full)	0.216	-0.0102	-0.343	0.277 (inactive)	0.587	-0.0333	0.179	0.224	0.141	0.325	0.524	1.08	0.284	-0.29	-0.457	-0.104	0.214	-0.299	0.629	-0.382
CO[C@H]1COC(=O)CCC[C@H](C)[C@@H](OC)COC(=O)CC=C[C@@H]1C	0.981	-0.26	-0.811	-1.05 (inactive)	0.267	0.278	0.711	0.319	0.846	0.691	-0.431	-1.63	0.966	-0.946	-1.1	-0.191	-0.0248	-0.267	0.387	0.0355
CC(=O)OC[C@H]1O[C@H](C#CCCc2ccccc2)C=C[C@@H]1OC(C)=O	1.05	-0.0993	-0.438	0.181 (inactive)	0.787	-0.113	0.187	0.981	1.02	0.309	-0.515	-1.12	0.751	-0.288	-0.715	-0.0721	0.0204	0.0658	0.128	1.53
CC(=O)OC[C@H]1O[C@H](CCON=C(C)CCN2CCCc3nc(C)c(C)cc32)C=C[C@@H]1OC(C)=O	0.773	-0.108	-0.408	1.06 (inactive)	0.932	1.24	0.986	1.16	0.735	0.965	1.33	-0.186	0.686	-0.191	-0.947	-0.0229	-0.138	0.189	0.489	0.133
C[C@@H](c1ccccc1)N1C(=O)[C@H]2[C@H]3[C@H](O)[C@H](O)CC(=NOCc4ccccc4)[C@@H]3CC[C@H]2C1=O	-0.139	1.19	1.31	0.36 (inactive)	-0.222	-0.187	-0.169	-0.909	-1	0.549	-0.233	-0.701	0.11	-0.38	-0.0198	0.0061	-0.276	0.593	0.348	0.993
COc1ccc(COC(=O)NN=C2C[C@@H](O)[C@@H](O)[C@@H]3[C@@H]4C(=O)N(C[C@@H]5CCCO5)C(=O)[C@@H]4CC[C@@H]23)cc1	1.06	-0.288	-0.241	-0.00678 (inactive)	1.01	0.0003	-0.127	-0.139	0.0237	0.203	0.222	0.778	0.179	0.342	-0.636	-0.172	-0.0793	-0.0496	0.411	0.915
COC(=O)[C@H](Cc1ccccc1)NC(=O)[C@@H](C)CO	-0.535	0.629	0.389	-1.36 (inactive)	0.477	0.0595	0.651	1.03	0.671	1.1	-0.0054	-0.499	0.597	-0.597	-0.32	-0.034	0.214	0.376	0.763	0.0296
